Measurements as given in PubChem BioAssay (NCI).
The panel holds about 83,000 compounds, 20% with a hit somewhere; the sample as a whole holds those more often.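 48-hour exposure, single concentration, 96-well plates; percent growth endpoint where 0 means no net growth. Active: below 10.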 Unmarked numbers belong to inactive results. The source made the active and inactive calls.

system: OVCAR-5 ovarian; assay: NCI-60 one-dose screen, 48 h (100 = growth as untreated, 0 = no growth, -100 = all killed); settings: 10 µM unless noted

Row | SMILES | growth
1 | CCC(c1ccccc1)C(CC)c1ccc(O)c(O)c1 (stereo not drawn) | 115%
2 | CN1CCN(c2ccc3nc(-c4ccc5nc(-c6ccc(OCCC(C)(C)C)cc6)[nH]c5c4)[nH]c3c2)CC1 | -2.35% (active)
3 | NC(N)=Nc1ccc(S(=O)(=O)O)cc1 | 99.7%
4 | O=C(/C=C/c1cc2ccccc2[nH]c1=O)/C=C/c1cc2ccccc2[nH]c1=O | 15.6%
5 | Nc1ccc(Nc2nccc(-c3ccc4ccccc4c3)n2)cc1 | 69.1%
6 | C=C1CCC2C3(C)COC(c4ccc(OC)cc4Br)OC3CCC2(C)C1/C=C/C1=CCOC1=O (stereo not drawn) | 98.3%
7 | CCC(=O)Oc1ccc(/C(=C(\C)c2ccccc2)c2ccc(OCCN(CC)CC)cc2)cc1 | 91.7%
8 | CC(=O)/C(=C/c1cccc(Cl)c1)C(=O)c1ccccc1 | 94.1%
9 | NS(=O)(=O)c1ccc(-n2ncc3c(=O)[nH]c(CN4CCN(c5cc6c(cc5F)c(=O)c(C(=O)O)cn6C5CC5)CC4)nc32)cc1 | 97.6%
10 | COc1ccc(-c2nn(-c3ccccc3)cc2/C=C2\SC(=O)NC2=O)cc1 | 99.4%
11 | O=C(COc1cccc(/C=C2/Oc3ccccc3C2=O)c1)Nc1nccs1 | 86.6%
12 | CN1CCN(Cc2ccc(NC(=O)c3[nH]ncc3Nc3ncnc4sccc34)cc2)CC1 | 21.2%
13 | CC1=N/C(=C\c2cccc(Br)c2)C(=O)O1 | 106%
14 | COc1cc(C(=O)/C=C/c2c(C)n([O-])c3ccc(C)cc3[n+]2=O)cc(OC)c1OC | 78.3%
15 | CCN(CC)CC#CCOC(=O)[C@]1(C)CCC[C@@]2(C)[C@H]1CC(C=O)=C1C=C(C(C)C)CC[C@@H]12 | 82.7%
16 | C=C1CCC2C3(C)COC(c4ccccc4Br)OC3CCC2(C)C1C/C=C1/C(=O)OCC1OC(C)=O (stereo not drawn) | -38.3% (active)
17 | CCOC(=O)C(=Cc1ccccc1F)C(=O)OCC | 106%
18 | Cn1c2ccccc2c2c3c(c4c5ccccc5n(CCCCCC#N)c4c21)C(=O)N(O)C3=O | 12.8%
19 | CC(=O)C1=C(O)C=C2Oc3c(C(=O)/C=C/c4c(Cl)cccc4Cl)c(O)c(C)c(O)c3[C@]2(C)C1=O | -3.17% (active)

Row | SMILES | growth
20 | Oc1ccc(Nc2nccc(-c3ccc4ccccc4c3)n2)cc1 | 66.9%
21 | COc1ccc(C(=O)/C=C/c2cc3ccccc3[nH]c2=O)cc1 | 52.2%
22 | C[C@@]1(N2C(=O)OC[C@@H]2c2ccccc2)C(=O)N([C@H](CC(=O)N2CCC(N3CCCCC3)CC2)C(=O)NCc2cccc(C(F)(F)F)c2)[C@@H]1/C=C/c1ccccc1 | 115%
23 | CCOC(=O)c1cnc2ccc(Br)cc2c1Nc1cccc(S(=O)(=O)NC)c1 | 100%
24 | CCN1CCN(Cc2ccc(NC(=O)Nc3nc4ccc(Oc5ccnc(C(=O)NC)c5)cc4s3)cc2C(F)(F)F)CC1 | -40.6% (active)
25 | O=c1c2c3c(sc2n2c(CCl)nnc2n1Cc1ccccc1)CCCC3 | -58.9% (active)
26 | COC(=O)[C@H](C(C)C)n1c(=O)c2cc(OC)c(OC)cc2c2cnc3[nH]ccc3c21 | 39.9%
27 | CC(=O)Oc1ccc(Nc2c3ccccc3nc3ccccc23)cc1 | 18%
28 | COc1cc(NCCCCN=C(N)NC(N)=NC(C)C)c2ncccc2c1 | 87.2%
29 | CCN(CC)C12CCCCC1(C)C(C#N)(C#N)C(C#N)=C(N)O2 (stereo not drawn) | 101%
30 | O=C(CNC1C2CC3CC(C2)CC1C3)Sc1nnc2sc3ccccc3n12 (stereo not drawn) | 100%
31 | COc1ccc(-c2c3c(nc4n[nH]c(-c5ccc(Cl)cc5)c24)-c2ccccc2C(=O)C3=O)cc1 | 51.5%
32 | O=C(/C=C\c1ccc2ccccc2n1)c1cc(Cl)ccc1O | 81.3%
33 | O=C1c2cc3c(cc2-c2c1c1cc(Cl)c(Cl)cc1c(=O)n2CCCn1ccnc1)OCO3 | 25.9%
34 | CC1(C)CC(=O)C(c2c(-c3ccccc3)[nH]c3[nH]c(=S)[nH]c(=O)c23)=C(O)C1 | 98.4%
35 | O=C(/C=C/c1cccc(Br)c1)c1ccccc1 | 83.2%
36 | O=C(CO[N+](=O)[O-])Nc1ccc(C(=O)/C=C/c2ccc(Cl)cc2)cc1 | 66.9%
37 | CN(C)c1ccc(/C=C\C2=[N+](C)c3ccccc3C2(C)C)cc1 | 27.9%
38 | COc1ccc(CCN2CC=Cn3c2nc2ccccc2c3=O)cc1 | 45%
